# Measured values published in PubChem BioAssay.
# Unmarked numbers belong to inactive results. For some assays here: Measured potencies and affinities stand elsewhere. Calls of active or inactive are those of the source. Unless noted, how the calls were made is not given here.
# Tests used:
# [1] = antimalarial activity against Dd2 strain (AID 2302;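 active means growth inhibition above 50% at the single 2 µM test dose, taken to imply half-maximal potency below 2 µM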;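 further: 0% = DMSO untreated growth and 100% = chloroquine plus artemisinin killed control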); conditions: P. falciparum Dd2 in RBCs, LDH growth readout, 72 h; at 2 µM; hits give high values
# [2] = HepG2 cytotoxicity, primary screen, cytotoxicity control for P. falciparum antimalarial project, cell-based, ATP luminescence (AID 2303;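 active means inhibition above 50%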;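 further: 0% = DMSO wells and 100% = digitonin-killed cells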); conditions: HepG2 viability, 24-48 h, at 10 µM, hits give high values
# [3] = biological target: L-lactate dehydrogenase (Plasmodium falciparum (isolate CDC / Honduras)) (UniProt Q27743); experiment: PfLDH activity inhibition – cell lysate, 3D7 strain, counter-screen for P. falciparum growth inhibition project (AID 2304);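 further: 0% = vehicle and 100% = reference inhibitor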; conditions: P. falciparum 3D7 crude extract, LDH APAD/NBT absorbance; at 2 µM; hits give high values
# [4] = inhibition of 3D7 malaria parasite growth – strain 3D7 (AID 2306);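 further: 0% = DMSO wells and 100% = chloroquine plus artemisinin control wells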; conditions: P. falciparum 3D7 erythrocytic growth, LDH absorbance, 72 h; at 2 µM; hits give high values
# [5] = biological target: Calcium-dependent protein kinase 1 (Plasmodium falciparum (isolate 3D7)) (UniProt P62344); experiment: PfCDPK1 kinase inhibitors, biochemical, TCAMS library (AID 1159585; cut-off not given, nearly all actives have IC50 up to about 0.98 µM;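 further: inhibitors leave more ATP so luminescence rises with inhibition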); conditions: recombinant PfCDPK1, Kinase-Glo ATP depletion luminescence
# [6] = biological target: Plasmodium falciparum protein kinase 6 (PK6, PF3D7_1337100) (UniProt Q8IDW1); experiment: PfPK6 kinase inhibitors, biochemical, TCAMS library (AID 1159586); conditions: recombinant PfPK6, Kinase-Glo ATP depletion luminescence
# [7] = biological target: Protein kinase 7 (PK7), Plasmodium falciparum 3D7 (PF3D7_0213400) (UniProt Q7YTF7); experiment: inhibition of Plasmodium PK7 catalytic activity – biochemical, TCAMS antimalarial set, Kinase-Glo luminescence (AID 1159587); conditions: recombinant PfPK7, Kinase-Glo ATP depletion luminescence
# [8] = biological target: Calcium-dependent protein kinase 4 (Plasmodium falciparum (isolate 3D7)) (UniProt Q8IBS5); experiment: PfCDPK4 kinase inhibitors, biochemical, TCAMS library (AID 1159588; cut-off not given, nearly all actives have IC50 up to about 0.91 µM); conditions: recombinant PfCDPK4, Kinase-Glo ATP depletion luminescence
# Sequence of Calcium-dependent protein kinase 4 (Plasmodium falciparum (isolate 3D7)) (Q8IBS5 whole entry, looked up): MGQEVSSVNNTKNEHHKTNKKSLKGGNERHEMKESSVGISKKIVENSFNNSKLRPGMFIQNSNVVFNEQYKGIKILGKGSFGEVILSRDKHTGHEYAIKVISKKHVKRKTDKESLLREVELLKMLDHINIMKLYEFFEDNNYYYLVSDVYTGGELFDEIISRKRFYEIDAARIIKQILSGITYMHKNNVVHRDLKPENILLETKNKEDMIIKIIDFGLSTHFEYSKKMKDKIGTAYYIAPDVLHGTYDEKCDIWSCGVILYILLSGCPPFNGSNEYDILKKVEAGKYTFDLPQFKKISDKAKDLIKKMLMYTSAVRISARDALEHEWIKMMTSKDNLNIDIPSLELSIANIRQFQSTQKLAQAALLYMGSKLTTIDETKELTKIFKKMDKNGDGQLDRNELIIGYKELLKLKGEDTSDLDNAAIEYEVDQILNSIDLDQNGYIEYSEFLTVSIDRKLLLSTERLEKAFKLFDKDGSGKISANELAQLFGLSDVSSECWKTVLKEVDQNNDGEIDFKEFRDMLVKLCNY
# Sequence of L-lactate dehydrogenase (Plasmodium falciparum (isolate CDC / Honduras)) (Q27743 whole entry, looked up): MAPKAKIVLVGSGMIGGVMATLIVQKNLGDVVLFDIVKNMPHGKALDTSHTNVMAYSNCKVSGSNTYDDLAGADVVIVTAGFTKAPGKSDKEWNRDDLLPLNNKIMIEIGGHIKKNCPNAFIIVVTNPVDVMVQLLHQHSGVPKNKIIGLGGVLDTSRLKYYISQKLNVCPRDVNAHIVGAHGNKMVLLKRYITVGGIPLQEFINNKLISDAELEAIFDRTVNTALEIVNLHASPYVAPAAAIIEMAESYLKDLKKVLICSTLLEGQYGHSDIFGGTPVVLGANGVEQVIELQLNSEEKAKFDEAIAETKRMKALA
# Sequence of Protein kinase 7 (PK7), Plasmodium falciparum 3D7 (PF3D7_0213400) (Q7YTF7 1-343): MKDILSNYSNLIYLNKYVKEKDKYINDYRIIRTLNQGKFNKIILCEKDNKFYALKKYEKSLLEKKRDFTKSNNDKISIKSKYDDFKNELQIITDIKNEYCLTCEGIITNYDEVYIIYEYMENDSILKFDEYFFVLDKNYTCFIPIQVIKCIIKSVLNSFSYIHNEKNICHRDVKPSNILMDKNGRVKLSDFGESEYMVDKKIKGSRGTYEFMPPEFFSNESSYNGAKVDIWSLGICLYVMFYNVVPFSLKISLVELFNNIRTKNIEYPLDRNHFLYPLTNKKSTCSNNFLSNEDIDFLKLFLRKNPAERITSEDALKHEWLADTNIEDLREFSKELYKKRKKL
# Sequence of Calcium-dependent protein kinase 1 (Plasmodium falciparum (isolate 3D7)) (P62344 whole entry, looked up): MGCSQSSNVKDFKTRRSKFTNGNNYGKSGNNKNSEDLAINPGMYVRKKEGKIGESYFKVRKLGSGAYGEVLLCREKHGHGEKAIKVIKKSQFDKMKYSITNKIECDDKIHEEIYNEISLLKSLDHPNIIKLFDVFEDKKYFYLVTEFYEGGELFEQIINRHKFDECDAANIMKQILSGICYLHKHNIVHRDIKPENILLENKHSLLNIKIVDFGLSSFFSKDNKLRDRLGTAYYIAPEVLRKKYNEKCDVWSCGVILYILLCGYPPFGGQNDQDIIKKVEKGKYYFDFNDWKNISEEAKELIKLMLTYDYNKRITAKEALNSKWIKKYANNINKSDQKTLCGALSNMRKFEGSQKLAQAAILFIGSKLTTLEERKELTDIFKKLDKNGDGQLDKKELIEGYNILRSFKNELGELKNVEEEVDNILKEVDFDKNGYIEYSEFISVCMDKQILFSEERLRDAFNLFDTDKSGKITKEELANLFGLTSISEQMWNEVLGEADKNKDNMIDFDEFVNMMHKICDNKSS
# Sequence of Plasmodium falciparum protein kinase 6 (PK6, PF3D7_1337100) (Q8IDW1 1-305): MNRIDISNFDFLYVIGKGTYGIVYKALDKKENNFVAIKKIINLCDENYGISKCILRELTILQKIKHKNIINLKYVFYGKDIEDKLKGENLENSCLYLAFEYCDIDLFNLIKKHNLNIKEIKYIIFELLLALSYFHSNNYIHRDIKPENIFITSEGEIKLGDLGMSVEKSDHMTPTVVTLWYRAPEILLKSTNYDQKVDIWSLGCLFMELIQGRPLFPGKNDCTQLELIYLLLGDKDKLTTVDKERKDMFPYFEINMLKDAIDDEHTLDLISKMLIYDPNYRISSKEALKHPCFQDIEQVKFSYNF
SMILES,growth inhibition [1],inhibition [2],inhibition [3],growth inhibition [4],outcome [5],outcome [6],outcome [7],outcome [8]
O=C(/C=C/c1ccccc1Cl)Nc1ccc(Br)c(OCCN2CCCCC2)c1,25%,11%,-4%,99% (active),inactive,inactive,inactive,inactive
Cc1ccc2nc(C)cc(NN=Cc3ccccc3F)c2c1,100% (active),36%,-3%,97% (active),inactive,inactive,inactive,inactive
CCOc1c(Br)cc(C)cc1CNCCCNc1nc2ccccc2[nH]1,5%,24%,6%,93% (active),inactive,inactive,inactive,inactive
CC(C)C[C@@H](NC(=O)NC1CCC(CCN2[C@@H]3CC[C@H]2CC(OC(=O)C(CO)c2ccccc2)C3)CC1)C(O)(c1ccccc1)c1ccccc1 (some centres not stated),71% (active),21%,-6%,95% (active),inactive,inactive,inactive,inactive
